High-throughput results: PubChem BioAssay, National Center for Advancing Translational Sciences (NCATS)
Rows were chosen to be rich in hits. Some 7.9% of all compounds tested hit in one or more screens of this group.
SW480 rereplic: induces DNA re-replication in SW480 colon adenocarcinoma cells; Potency, µM (titrated, usually from 46.1 µM), inactives show at the highest dose re-replication activation, actives largely listed as activators; SW480 DNA re-replication, Hoechst DNA content imaging, 48 h; 1.8% of 340,000 active; also: % of control where 0% means no effect; nearly all actives have a fitted effect of over 55% in size
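250 cells/well; 23 nL cpd via pin tool; 48 hr, 37 C, 5% CO2; Hoechst 40 min; imager read of total nuclear intensity, ex 405/em 500-530 nm.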
KB-V1 MDR tox: kills drug-selected multidrug resistant KB-V1 cells; KB-V1 MDR cells viability, CellTiter-Glo, 72 h; 3.4% of 400,000 active; Potency, µM (top dose mostly 46.1 µM), usual class: cytotoxic; also: % is scaled to controls: 0 for no effect and ±100 for the full control effect; nearly all actives have a fitted effect of over 60% in size
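Cells of the MDR subline KB-V1 are plated, dosed with compound at multiple concentrations, and incubated 72 h at 37 degrees C; CellTiter-Glo is then added and luminescence read after 10 min.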
MCF10A rereplic: inducers of DNA re-replication in MCF 10A breast cells | Potency, µM (doses to about 46.1 µM), for the others: at the top dose activity, positive = re-replication, most hits filed as activators | 2.9% of 350,000 active | MCF 10A DNA re-replication, Hoechst nuclear intensity, 48 h; also: % of control where 0% means no effect; nearly all actives have a fitted effect of over 50% in size
HT1080NT lethal: kills 2HG-producing HT-1080-NT fibrosarcoma cells | AID 686970 | 1.6% of 360,000 active | Potency, µM (doses to about 46.1 µM), inactives show top-dose activity, negative = less viability, actives largely listed as cytotoxic | HT-1080-NT fibrosarcoma viability, CellTiter-Glo ATP luminescence, 48 h;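 also: NT is the 2HG producing partner of a matched IDH1 knockdown line; 0% = DMSO-treated cells and -100% = media-only wells without cells; nearly all actives have a fitted effect of over 55% in size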
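Compounds were tested in concentration-response format on HT-1080-NT cells for 48 hours at 37 degrees C. Cell viability came from CellTiter-Glo luminescence; curves were classified by r2, response magnitude and activity.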
HT1080 IDH1KD tx: kills HT-1080 cells with IDH1 knockdown; HT-1080 IDH1 knockdown viability, ATP luminescence, 48 h; Potency, µM (highest dose often 46.1 µM), for the others: top-dose activity, negative = toxicity, usual class: cytotoxic; AID 686971; 2% of 360,000 active;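 also: 0% = DMSO wells and -100% = cell-free medium wells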
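Assay cells: HT-1080 with IDH1 knockdown, 750 per well, RPMI/5% FBS. Exposure: 48 h at 37 °C following 2 h pre-incubation. Read: CellTiter-Glo luminescence; fitted concentration-response, curve class assigned.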
KB-3-1 cytotox: kills parental KB-3-1 adenocarcinoma cells; KB-3-1 viability, CellTiter-Glo ATP luminescence, 72 h; Potency, µM (doses to about 46.1 µM), actives largely listed as cytotoxic; 1.4% of 400,000 active; AID 1347075; also: % is scaled to controls: 0 for no effect and ±100 for the full control effect; nearly all actives have a fitted effect of over 60% in size
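KB-3-1 parental drug-naive adenocarcinoma cells in DMEM/10% FBS, incubated 72 h at 37 C with pin-transferred compounds across a concentration series. Viability by CellTiter-Glo luminescence; concentration-response curves fitted after normalization.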
Starred values were filed as active, the others as inactive; [ ] = remark or other dose. Calls follow the shape of the dose curve; as a rule, active = well fitted curve in the direction sought with a large enough effect; inconclusive = small, poorly fitted or top-dose-only effect, or another doubt; inactive = no such curve, though single readings can be large; an effect the other way counts as inactive or inconclusive. Potency is read from the fitted curve at half-maximal effect.

What do the screens show for `O=C(NCCc1ccccc1)C1CCN(c2nc3ccccc3o2)CC1`?
SW480 rereplic: -1.7%; KB-V1 MDR tox: inactive; MCF10A rereplic: -11.0%; HT1080NT lethal: 3.9%; HT1080 IDH1KD tx: -4.0%; KB-3-1 cytotox: inactive

How did O=C(Nc1ccc([N+](=O)[O-])cc1)Nc1ccc(OC(F)F)c(Cl)c1 do in these assays?
SW480 rereplic: 18.4µM*; KB-V1 MDR tox: 4.61µM*; MCF10A rereplic: inconclusive; HT1080NT lethal: inconclusive; HT1080 IDH1KD tx: inconclusive; KB-3-1 cytotox: 5.8µM*

What do the screens show for `O=S(=O)(c1ccc2c(c1)OCCO2)N1CCN(c2nc(-c3cccs3)nc3ccccc23)CC1`?
HT1080NT lethal: 6.0%; HT1080 IDH1KD tx: 18.0%

What do the screens show for `CC1CCN(c2ccccc2NC(=S)NC(=O)c2ccc(-c3cccc([N+](=O)[O-])c3)o2)CC1`?
SW480 rereplic: -21.1%; KB-V1 MDR tox: inactive; MCF10A rereplic: 8.1%; HT1080NT lethal: 7.9%; HT1080 IDH1KD tx: 15.3%; KB-3-1 cytotox: inactive

How did O=c1[nH]c(CSc2nnc(Nc3ccccc3)s2)nc2ccccc12 do in these assays?
SW480 rereplic: 16.4µM*; KB-V1 MDR tox: inactive; MCF10A rereplic: 21.5%; HT1080NT lethal: -1.2%; HT1080 IDH1KD tx: -1.4%; KB-3-1 cytotox: inactive

How did C=CCNC(=O)C(=O)NCC1CCCN1S(=O)(=O)c1cccs1 (stereo unspecified) do in these assays?
SW480 rereplic: -4.6%; KB-V1 MDR tox: inactive; MCF10A rereplic: -3.4%; HT1080NT lethal: 3.7%; HT1080 IDH1KD tx: 23.0%; KB-3-1 cytotox: inactive

Results for O=C(CSc1nnc(-c2cccnc2)n1-c1ccccc1)N1CCN(c2ccc(F)cc2)CC1 ?
SW480 rereplic: -3.0%[9.22 µM]; KB-V1 MDR tox: inconclusive; MCF10A rereplic: -28.6%; HT1080NT lethal: 4.0%; HT1080 IDH1KD tx: 5.3%; KB-3-1 cytotox: inactive

Results for COC(=O)c1ccc(COc2ccccc2/C=N/O)o1 ?
SW480 rereplic: 1.84µM*; KB-V1 MDR tox: inactive; MCF10A rereplic: -23.9%; HT1080NT lethal: 25.8%; HT1080 IDH1KD tx: 24.6%; KB-3-1 cytotox: inactive

What do the screens show for `COc1ccc2c(CN(C)c3ccccc3)cc(=O)oc2c1`?
SW480 rereplic: -5.2%; KB-V1 MDR tox: 18.4µM*; MCF10A rereplic: -9.3%; HT1080NT lethal: -1.6%; HT1080 IDH1KD tx: -0.7%; KB-3-1 cytotox: inactive

How did CCN(CC)c1cc(C)c(/C=C/c2ccnc3ccccc23)cc1C do in these assays?
KB-V1 MDR tox: inconclusive; KB-3-1 cytotox: 11.6µM*

What do the screens show for `Cc1ccc2cccc(NC(=O)c3ccc(-c4cccc(Cl)c4)o3)c2n1`?
KB-V1 MDR tox: inactive; KB-3-1 cytotox: inactive

How did Cc1ccc(S(=O)(=O)c2nc(S(=O)(=O)c3ccccc3)sc2N2CCN(C)CC2)cc1 do in these assays?
SW480 rereplic: 35.8%; KB-V1 MDR tox: inconclusive; MCF10A rereplic: 23.1µM*; HT1080NT lethal: inconclusive; HT1080 IDH1KD tx: inconclusive; KB-3-1 cytotox: inconclusive

Results for CCc1ccc(NC(=S)NCc2cccnc2)cc1 ?
SW480 rereplic: -4.0%; KB-V1 MDR tox: inactive; MCF10A rereplic: 10.4%; HT1080NT lethal: 4.8%; HT1080 IDH1KD tx: 10.5%; KB-3-1 cytotox: inactive

Results for O=C(O)c1cc(N/N=C/c2ccc(-c3ccc(F)cc3)o2)ccc1Cl ?
SW480 rereplic: 18.4µM*; KB-V1 MDR tox: inactive; MCF10A rereplic: 18.4µM*; HT1080NT lethal: -7.6%; HT1080 IDH1KD tx: -9.5%; KB-3-1 cytotox: inactive

Results for COc1ccc(C(=O)Nc2nnc(SCc3cc(=O)c4cc(C)cc(C)c4[nH]3)s2)cc1 ?
KB-V1 MDR tox: inactive; KB-3-1 cytotox: inactive

What do the screens show for `Cc1nn2cc(-c3cccc(Cl)c3)cnc2c1Br`?
SW480 rereplic: inconclusive; KB-V1 MDR tox: inconclusive; MCF10A rereplic: inconclusive; HT1080NT lethal: -20.2%; HT1080 IDH1KD tx: inconclusive; KB-3-1 cytotox: inactive

What do the screens show for `CC(=O)c1ccc(NC(=O)c2nc(-c3ccccc3)n(-c3ccc(Cl)cc3)n2)cc1`?
KB-V1 MDR tox: inactive; KB-3-1 cytotox: inactive

Results for COc1ccc(C(c2nnnn2C2CCCCC2)N2CCN(C/C=C/c3ccccc3)CC2)cc1 (stereo unspecified) ?
KB-V1 MDR tox: inconclusive; HT1080NT lethal: inconclusive; HT1080 IDH1KD tx: inconclusive; KB-3-1 cytotox: inactive

What do the screens show for `CC(C)Oc1ccc(C(=O)CCN2CCCCC2)cc1`?
SW480 rereplic: inconclusive; KB-V1 MDR tox: inactive; MCF10A rereplic: 23.1µM*; HT1080NT lethal: -5.3%; HT1080 IDH1KD tx: 1.0%; KB-3-1 cytotox: inactive

How did COc1cccc(-c2cnc(NCc3ccccc3Cl)n2C)c1 do in these assays?
KB-V1 MDR tox: inactive; KB-3-1 cytotox: inactive

Results for CCN(CC)C(=O)CSc1nnc(COc2ccc(OC)cc2)n1N ?
SW480 rereplic: -0.5%; KB-V1 MDR tox: inactive; MCF10A rereplic: -4.5%; HT1080NT lethal: 11.8%; HT1080 IDH1KD tx: 8.5%; KB-3-1 cytotox: inactive

What do the screens show for `CC(C)(C)CC(C)(C)NCC(O)COc1ccc2c(c1)CCC2` (stereo unspecified)?
SW480 rereplic: inconclusive; KB-V1 MDR tox: inconclusive; MCF10A rereplic: inconclusive; HT1080NT lethal: 20.6µM*; HT1080 IDH1KD tx: inconclusive; KB-3-1 cytotox: 20.6µM*

Results for CCN1CCCC1CNC(=O)C(=O)Nc1cccc(OC)c1 (stereo unspecified) ?
SW480 rereplic: 0.3%; KB-V1 MDR tox: inactive; MCF10A rereplic: 0.0%; HT1080NT lethal: 13.2%; HT1080 IDH1KD tx: 5.1%; KB-3-1 cytotox: inactive

What do the screens show for `COCCCn1cc(CN2CC(N3CCSCC3)CS2(=O)=O)nn1` (stereo unspecified)?
KB-V1 MDR tox: inactive; HT1080NT lethal: -2.5%; HT1080 IDH1KD tx: 16.5%; KB-3-1 cytotox: inactive

Results for CC(C)OC(=O)CC(=O)CSc1nc2c(c(-c3cccs3)c1C#N)CCC2 ?
SW480 rereplic: 17.1%; KB-V1 MDR tox: inactive; MCF10A rereplic: 20.6µM*; HT1080NT lethal: -4.3%; HT1080 IDH1KD tx: -0.8%; KB-3-1 cytotox: inactive

What do the screens show for `Cc1cnc(C)c(Nc2nc(C(N)Cc3ccccc3)cs2)n1` (stereo unspecified)?
KB-V1 MDR tox: inactive; HT1080NT lethal: inconclusive; HT1080 IDH1KD tx: inconclusive; KB-3-1 cytotox: inactive

What do the screens show for `O=C(CN1CCCC1)N1c2ccccc2Sc2ccccc21`?
SW480 rereplic: -4.8%; KB-V1 MDR tox: inactive; MCF10A rereplic: 11.3%; HT1080NT lethal: 0.2%; HT1080 IDH1KD tx: -4.0%; KB-3-1 cytotox: inactive

Results for COc1ccc(CN(C)CC2CCCN(CCc3ccc(Cl)cc3)C2)cc1OC (stereo unspecified) ?
SW480 rereplic: 25.7%; KB-V1 MDR tox: inactive; MCF10A rereplic: inconclusive; HT1080NT lethal: 29.1µM*; HT1080 IDH1KD tx: 16.4µM*; KB-3-1 cytotox: inconclusive
